The structures appear in SMILES notation. Active and inactive are the calls of the source. Unless noted, how the calls were made is not given here.

Test [1] is described as follows: compound effects on lung adenocarcinoma cell viability – A549, calcein-AM fluorescence, 48 h, basal, profiling panel (AID 1162). Further: test concentration not given here. The settings on record: higher = more signal.
Test [2] in a line: compound effects on differentiated 3T3-L1 adipocyte viability – cell-based, 3T3-L1 adipocytes, calcein-AM fluorescence, 48 h, basal, profiling panel (AID 1163). Further: test concentration not given here. The settings on record: 3T3-L1 adipocytes viability, higher = more signal.
Test [3] in a line: compound effects on hepatocellular carcinoma cell viability – HepG2, calcein-AM fluorescence, 48 h, basal, profiling panel (AID 1164). Further: test concentration not given here. The settings on record: higher = more signal.
A short description of test [4]: compound effects on multiple myeloma cell viability – MM1S, calcein-AM fluorescence, 48 h, basal, profiling panel (AID 1165).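 Further: viability of MM1S multiple myeloma cells under basal unstimulated conditions; test concentration not given here.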 The note with it: higher = more signal.
A short description of test [5]: calcein-AM signal in unstimulated myeloma cells – cell-based, calcein-AM fluorescence, 48 h, PK04 Diversity Set, profiling panel (AID 1166).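 Further: cells grown under basal conditions without added stimulus; test concentration not given here.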 The settings on record: RPMI8226 myeloma viability, higher = more signal.
Test [6] is described as follows: JC-1 mitochondrial signal, unstimulated HepG2 cells – cell-based, JC-1 fluorescence, 24 h, 100 nL compound, profiling panel (AID 1167). Further: test concentration not given here. The note with it: HepG2 mitochondrial potential, higher = more signal.
Test [7] can be described thus: JC-1 mitochondrial signal, unstimulated adipocytes – cell-based, JC-1 fluorescence, 3T3-L1 adipocytes, 24 h, 100 nL compound, profiling panel (AID 1168). Further: test concentration not given here. The note with it: JC-1 mitochondrial fluorescence, higher = more signal, called active from +8 up or from −8 down.
The nature of test [8]: JC-1 mitochondrial signal, unstimulated myeloma cells – cell-based, JC-1 fluorescence, RPMI8226, 24 h, 100 nL compound, profiling panel (AID 1169). Further: test concentration not given here. The settings on record: JC-1 mitochondrial potential fluorescence, higher = more signal.
Test [9] is described as follows: JC-1 mitochondrial signal, unstimulated MM1S myeloma – cell-based, JC-1 fluorescence, 24 h, 100 nL compound, profiling panel (AID 1170). Further: test concentration not given here. The settings on record: MM1S mitochondrial potential, higher = more signal.
Test [10] is described as follows: resazurin metabolic signal in A549 cells – cell-based, resazurin fluorescence, 24 h, PK04 Diversity Set, profiling panel (AID 1171). Further: test concentration not given here. The note with it: A549 viability, higher = more signal, called active from +8 up or from −8 down. Background: The colour change of resazurin is a common sign of viable cells or microbes.
The nature of test [11]: resazurin metabolic signal in HepG2 cells – cell-based, resazurin fluorescence, 24 h, PK04 Diversity Set, profiling panel (AID 1172). Further: test concentration not given here. The settings on record: HepG2 viability, higher = more signal.
Test [12] can be described thus: budding yeast growth changes without added modifier – OD600, strain BY4716, 24 h, basal condition, primary screen (AID 1173). The note with it: S. cerevisiae BY4716 growth, OD600, 24 h; higher = more signal, called active from +8 up or from −8 down.
Test [13] is described as follows: viability profiling in MM1S myeloma cells – cell-based, resazurin fluorescence, basal, 24 h, PK04 Diversity Set, profiling panel (AID 1174). Further: test concentration not given here. The settings on record: higher = more signal, called active from +8 up or from −8 down.
Test [14] addresses Dihydroorotate dehydrogenase (quinone), mitochondrial (Plasmodium falciparum (isolate 3D7)) (UniProt Q08210). Put plainly: inhibition of P. falciparum DHODH – biochemical, C-terminal His tag, absorbance 600 nm, primary screen (AID 1175).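 Further: recombinant parasite enzyme with a five histidine tag at its C terminus; test concentration not given here.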 The settings on record: PfDHODH enzyme, DCIP absorbance 600 nm; higher = more signal, called active from +8 up or from −8 down.
A short description of test [15]: inhibition of PAO1 biofilm formation – strain PAO1, LB-PBS medium, absorbance 600 nm, primary screen (AID 1176). Further: test concentration not given here. The settings on record: P. aeruginosa PAO1 growth/biofilm, A600, 12 h; higher = more signal.
Test [16] is described as follows: growth modulation of vineyard yeast isolate – strain RM11-1a, OD600, basal, 24 h, primary screen (AID 1177).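 Further: cultures grown under basal conditions with no added stressor; test concentration not given here.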 The settings on record: S. cerevisiae RM11-1a growth, OD600, 24 h; higher = more signal, called active from +8 up or from −8 down.
Test [17] can be described thus: growth of efflux-deficient E. coli DRC39 – strain DRC39, OD650, 24 h, E. coli filamentation inducers, primary screen (AID 1178).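 Further: growth measured as culture turbidity by optical density at 650 nm; test concentration not given here.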 The note with it: E. coli DRC39 acrAB, higher = more signal, called active from +8 up or from −8 down.
Test [18] in a line: growth of efflux-deficient E. coli DRC39 – strain DRC39, OD650, 48 h, E. coli filamentation inducers, primary screen (AID 1179).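 Further: screen aims at cell division blockers that make cells filament.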 The note with it: E. coli DRC39 delta-acrAB growth, higher = more signal, called active from +8 up or from −8 down.
Test [19] can be described thus: viability profiling in RPMI8226 myeloma cells – cell-based, resazurin fluorescence, basal, 24 h, PK04 Diversity Set, profiling panel (AID 1180).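 Further: RPMI8826 multiple myeloma cell line at 5000 cells per well; test concentration not given here.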 The note with it: higher = more signal.
Test [20] addresses E3 ubiquitin-protein ligase XIAP (Homo sapiens) (UniProt P98170). Put plainly: small molecules binding XIAP protein – biophysical, small-molecule microarray, fluorescence 635 nm, primary screen (AID 1181).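 Further: score merges 667 nm emission and signal to noise over triplicate slides.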 The settings on record: higher = more signal.

Sequence of Dihydroorotate dehydrogenase (quinone), mitochondrial (Plasmodium falciparum (isolate 3D7)) (Q08210 whole entry, looked up): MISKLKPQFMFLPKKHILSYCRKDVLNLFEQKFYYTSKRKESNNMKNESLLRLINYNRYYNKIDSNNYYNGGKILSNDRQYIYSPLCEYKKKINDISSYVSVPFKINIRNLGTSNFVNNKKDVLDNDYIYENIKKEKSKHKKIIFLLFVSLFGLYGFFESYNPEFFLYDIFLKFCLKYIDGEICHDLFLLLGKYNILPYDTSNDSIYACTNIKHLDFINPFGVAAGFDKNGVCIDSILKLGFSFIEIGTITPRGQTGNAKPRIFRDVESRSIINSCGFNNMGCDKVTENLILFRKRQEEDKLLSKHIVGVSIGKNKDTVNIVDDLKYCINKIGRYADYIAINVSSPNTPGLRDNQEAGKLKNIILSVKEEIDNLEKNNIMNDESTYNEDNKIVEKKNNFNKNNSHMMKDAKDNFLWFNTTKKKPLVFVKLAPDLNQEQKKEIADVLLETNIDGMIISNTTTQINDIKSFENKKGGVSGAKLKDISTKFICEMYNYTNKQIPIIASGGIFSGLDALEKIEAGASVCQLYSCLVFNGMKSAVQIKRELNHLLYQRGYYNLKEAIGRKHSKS
Sequence of E3 ubiquitin-protein ligase XIAP (Homo sapiens) (P98170 whole entry, looked up): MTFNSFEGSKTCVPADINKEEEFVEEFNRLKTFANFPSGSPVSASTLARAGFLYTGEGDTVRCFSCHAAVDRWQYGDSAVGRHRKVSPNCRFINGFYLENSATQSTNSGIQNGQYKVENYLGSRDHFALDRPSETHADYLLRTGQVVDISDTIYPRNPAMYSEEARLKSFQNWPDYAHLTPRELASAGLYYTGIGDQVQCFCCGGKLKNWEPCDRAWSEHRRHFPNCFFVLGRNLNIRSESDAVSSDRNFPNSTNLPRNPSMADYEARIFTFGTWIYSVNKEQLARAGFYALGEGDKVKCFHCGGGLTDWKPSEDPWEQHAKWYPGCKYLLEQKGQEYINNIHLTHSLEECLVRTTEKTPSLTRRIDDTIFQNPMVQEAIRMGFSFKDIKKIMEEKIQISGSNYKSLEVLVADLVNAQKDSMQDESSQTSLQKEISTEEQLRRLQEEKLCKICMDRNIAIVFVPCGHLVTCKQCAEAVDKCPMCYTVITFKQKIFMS

As to `COc1cc2c(cc1O)C(C)N(Cc1cccc(OC(F)(F)F)c1)CC2` (stereo not given), the z-score in test [1] is -0.762; in test [2], 0.815; in test [3], -1.51; in test [4] it was -2.34; in test [5], -2; in [6] it was 0.0471. Further, the z-score is -0.793 (inactive) in test [7]; 0.0842 in test [8]; -1.24 in test [9]; 0.849 (inactive) in test [10]; 0.177 in test [11]; -0.713 (inactive) in [12]. Besides, the z-score was -1.33 (inactive) in test [13]; -0.255 (inactive) in [15]; 0.279 (inactive) in test [16]; 0.506 (inactive) in test [17]; 0.324 (inactive) in test [18]; -0.622 in test [19]. The composite z-score was -1.44 (inactive) in test [14] and 0.427 in [20].
Consider `CCN(CC)c1ccc(N2CC=CC34O[C@@H]5C=CCCOC(=O)C5[C@H]3C(=O)N(CCCCCO)[C@@H]4C2=O)cc1` (stereo not given in full), for which the z-score in test [1] is 1.69; in test [2], 0.132; in test [3], 1.08; in test [4], 1.39; in test [5] it was -0.0513; in test [6], 1.65. The z-score in test [7] is 1.27 (inactive); in test [8] it was 0.589; in test [9] it was 0.84; in test [10] it was 1.62 (inactive); in test [11] it was 1.72; in test [12], -0.8 (inactive). Further, the z-score in test [13] is 0.974 (inactive); in test [15], 0.165 (inactive); in [16], -0.866 (inactive); in test [17], 2.21 (inactive); in [18] it was 2.23 (inactive); in test [19], 1.16. Also, the composite z-score in test [14] is -0.644 (inactive); in test [20], 0.354.
In the case of `CC(C)C[C@@H]1NC(=O)[C@@H]2C[C@H](C(=O)NCCCCCC[N+](C)(C)C)[C@H](c3ccc(O)cc3)N2C1=O`, the z-score in test [1] is -0.633; in test [2] it was -0.77; in test [3], 0.145; in [4] it was 0.305; in test [5], 0.996; in test [6], -0.595. Moreover, the z-score in [7] is 0.566 (inactive); in test [8] it was -0.815; in test [9], -0.39; in test [10], 0.0131 (inactive); in test [11], -0.219; in test [12], 0.54 (inactive). Besides, the z-score in test [13] was 0.181 (inactive); in [15], -0.282 (inactive); in test [16], 1.11 (inactive); in test [17], 0.487 (inactive); in test [18] it was 0.62 (inactive); in [19], 0.0176. The composite z-score in test [14] is 0.191 (inactive); in test [20], -0.0056.
Consider `O=C1C=CC(=O)[C@@H]2CC(COc3ccccc3)=C3[C@@H](CCc4ccccc4)OB(O)C[C@@H]3[C@H]12`, for which the z-score was -0.491 in [1]; -1.23 in test [2]; -0.478 in test [3]; -3.22 in [4]; -3.95 in test [5]; -3.77 in test [6]. The z-score in test [7] was -1.83 (inactive); in test [8], -1.01; in [9], -2.46; in [10], -0.108 (inactive); in [11], -0.814; in test [12], -6.89 (inactive). The z-score in [13] was -0.971 (inactive); in [15], 0.212 (inactive); in test [16], -0.234 (inactive); in test [17], -0.569 (inactive); in test [18], -0.422 (inactive); in [19], -0.664. In addition, the composite z-score in test [14] was -2.68 (inactive); in test [20], 0.0767.
In the case of `CO[C@H]1O[C@H](CO)[C@@H](OC(=O)Nc2ccc(Oc3ccccc3)cc2)[C@H](OC(=O)Nc2ccccc2)[C@H]1OC(=O)Nc1ccccc1`, the z-score in [1] is -1.63; in test [2], 0.547; in [3], -3.37; in test [4], -2.24; in [5], -3.61; in [6] it was -0.684. Further, the z-score is 1.2 (inactive) in [7]; -1.31 in [8]; -0.427 in test [9]; -3.41 (inactive) in test [10]; -2.18 in [11]; -0.494 (inactive) in [12]. The z-score in test [13] is -2.36 (inactive); in test [15] it was 1.97 (inactive); in test [16], 2.67 (inactive); in test [17], 1.57 (inactive); in test [18] it was 0.561 (inactive); in test [19], -2.48. Further, the results for the composite z-score in test [14] and in test [20] were -0.996 (inactive) and 0.0668, respectively.
For the molecule `O=C1OCC=C[C@H]2OC34C=CCN(c5ccc(Cl)cc5)C(=O)[C@H]3N(CCCCCCO)C(=O)[C@@H]4[C@@H]12` (stereo not given in full), the z-score in test [1] was 0.32; in test [2], -0.122; in test [3], 0.955; in test [4] it was 1.12; in test [5] it was 0.057; in test [6], 0.715. Moreover, the z-score in test [7] was 0.26 (inactive); in test [8], 0.231; in [9], 1.5; in test [10] it was 1.12 (inactive); in [11] it was 0.82; in test [12] it was -0.69 (inactive). In addition, the z-score in test [13] was 0.975 (inactive); in [15], -0.497 (inactive); in test [16] it was -0.146 (inactive); in [17], 0.571 (inactive); in test [18] it was 0.916 (inactive); in test [19] it was 1.01. Further, the composite z-score is -1.47 (inactive) in [14] and -0.138 in test [20].
For `COC(=O)[C@@]1(Cc2ccccc2)[C@H]2c3cc(C(=O)N4CCCC4)n(C)c3C[C@H]2CN1C(=O)c1ccccc1`, the z-score in test [1] is -1.14; in test [2], 0.167; in test [3], -1.24; in [4], 0.143; in [5] it was -0.284; in test [6] it was 0.533. For the same molecule, the z-score in test [7] is -0.469 (inactive); in [8], -0.0143; in test [9] it was -0.827; in test [10], -0.526 (inactive); in test [11], -0.533; in test [12], 0.211 (inactive). The z-score in [13] was -1.48 (inactive); in test [15], 0.976 (inactive); in [16], 0.513 (inactive); in test [17], -0.396 (inactive); in test [18], -0.0676 (inactive); in [19], -0.705. Besides, the values for the composite z-score in test [14] and in test [20] were 0.381 (inactive) and 0.391, respectively.
With `CCCCC(CC)C(O)C1C=CC2C(=O)N(c3ccccc3)C(=O)C2N1Nc1ccccc1` (stereo not given), the z-score in [1] is -0.5; in [2], 0.0749; in [3] it was -0.315; in test [4], -0.137; in test [5] it was -0.841; in test [6] it was -2.35. Moreover, the z-score in test [7] was 0.633 (inactive); in [8], -0.48; in [9] it was 0.00945; in test [10] it was -0.885 (inactive); in [11], -1.3; in test [12], -1.14 (inactive). The z-score is -1.51 (inactive) in test [13]; 0.462 (inactive) in [15]; -0.347 (inactive) in [16]; -0.556 (inactive) in test [17]; -0.945 (inactive) in [18]; -1.42 in test [19]. Also, the composite z-score was -0.524 (inactive) in [14] and 0.387 in [20].
`CC(C)CNC(=O)[C@@H]1c2ccccc2C(=O)N(Cc2cc(C(F)(F)F)cc(C(F)(F)F)c2)[C@H]1c1ccc(CO)cc1`: the z-score is 0.099 in [1]; 0.628 in test [2]; -0.155 in test [3]; 0.37 in test [4]; -0.754 in test [5]; 0.363 in test [6]. Besides, the z-score is -0.861 (inactive) in test [7]; 0.428 in test [8]; 1.25 in test [9]; -0.0372 (inactive) in test [10]; -1.16 in test [11]; 0.578 (inactive) in [12]. Besides, the z-score in [13] is 0.889 (inactive); in [15] it was -0.171 (inactive); in test [16], 0.927 (inactive); in [17] it was 0.898 (inactive); in test [18] it was 0.343 (inactive); in [19], 1.29. The composite z-score in test [14] was -0.697 (inactive); in test [20], -0.198.
